Test results taken from the supplement of paper PMC11732987, “Enantioselective OTUD7B fragment discovery through chemoproteomics screening and high-throughput optimisation” (Communications Chemistry, 2025).

How the values were obtained:
Experiment in all cases: log2 ratio of Biotin-Ahx-Ub-VS probe labelling (fragment/DMSO); higher = less target engagement (more negative = stronger competition), active = hit call of the paper (q ≤ 0.05, log2 ratio ≤ -1)
Conditions in all cases: compound concentration: 200 uM; treatment time: 3 h
USP34 = USP34 (UniProt Q70CQ2)
USP34, sequence (Q70CQ2 whole entry, the tested form may be a part): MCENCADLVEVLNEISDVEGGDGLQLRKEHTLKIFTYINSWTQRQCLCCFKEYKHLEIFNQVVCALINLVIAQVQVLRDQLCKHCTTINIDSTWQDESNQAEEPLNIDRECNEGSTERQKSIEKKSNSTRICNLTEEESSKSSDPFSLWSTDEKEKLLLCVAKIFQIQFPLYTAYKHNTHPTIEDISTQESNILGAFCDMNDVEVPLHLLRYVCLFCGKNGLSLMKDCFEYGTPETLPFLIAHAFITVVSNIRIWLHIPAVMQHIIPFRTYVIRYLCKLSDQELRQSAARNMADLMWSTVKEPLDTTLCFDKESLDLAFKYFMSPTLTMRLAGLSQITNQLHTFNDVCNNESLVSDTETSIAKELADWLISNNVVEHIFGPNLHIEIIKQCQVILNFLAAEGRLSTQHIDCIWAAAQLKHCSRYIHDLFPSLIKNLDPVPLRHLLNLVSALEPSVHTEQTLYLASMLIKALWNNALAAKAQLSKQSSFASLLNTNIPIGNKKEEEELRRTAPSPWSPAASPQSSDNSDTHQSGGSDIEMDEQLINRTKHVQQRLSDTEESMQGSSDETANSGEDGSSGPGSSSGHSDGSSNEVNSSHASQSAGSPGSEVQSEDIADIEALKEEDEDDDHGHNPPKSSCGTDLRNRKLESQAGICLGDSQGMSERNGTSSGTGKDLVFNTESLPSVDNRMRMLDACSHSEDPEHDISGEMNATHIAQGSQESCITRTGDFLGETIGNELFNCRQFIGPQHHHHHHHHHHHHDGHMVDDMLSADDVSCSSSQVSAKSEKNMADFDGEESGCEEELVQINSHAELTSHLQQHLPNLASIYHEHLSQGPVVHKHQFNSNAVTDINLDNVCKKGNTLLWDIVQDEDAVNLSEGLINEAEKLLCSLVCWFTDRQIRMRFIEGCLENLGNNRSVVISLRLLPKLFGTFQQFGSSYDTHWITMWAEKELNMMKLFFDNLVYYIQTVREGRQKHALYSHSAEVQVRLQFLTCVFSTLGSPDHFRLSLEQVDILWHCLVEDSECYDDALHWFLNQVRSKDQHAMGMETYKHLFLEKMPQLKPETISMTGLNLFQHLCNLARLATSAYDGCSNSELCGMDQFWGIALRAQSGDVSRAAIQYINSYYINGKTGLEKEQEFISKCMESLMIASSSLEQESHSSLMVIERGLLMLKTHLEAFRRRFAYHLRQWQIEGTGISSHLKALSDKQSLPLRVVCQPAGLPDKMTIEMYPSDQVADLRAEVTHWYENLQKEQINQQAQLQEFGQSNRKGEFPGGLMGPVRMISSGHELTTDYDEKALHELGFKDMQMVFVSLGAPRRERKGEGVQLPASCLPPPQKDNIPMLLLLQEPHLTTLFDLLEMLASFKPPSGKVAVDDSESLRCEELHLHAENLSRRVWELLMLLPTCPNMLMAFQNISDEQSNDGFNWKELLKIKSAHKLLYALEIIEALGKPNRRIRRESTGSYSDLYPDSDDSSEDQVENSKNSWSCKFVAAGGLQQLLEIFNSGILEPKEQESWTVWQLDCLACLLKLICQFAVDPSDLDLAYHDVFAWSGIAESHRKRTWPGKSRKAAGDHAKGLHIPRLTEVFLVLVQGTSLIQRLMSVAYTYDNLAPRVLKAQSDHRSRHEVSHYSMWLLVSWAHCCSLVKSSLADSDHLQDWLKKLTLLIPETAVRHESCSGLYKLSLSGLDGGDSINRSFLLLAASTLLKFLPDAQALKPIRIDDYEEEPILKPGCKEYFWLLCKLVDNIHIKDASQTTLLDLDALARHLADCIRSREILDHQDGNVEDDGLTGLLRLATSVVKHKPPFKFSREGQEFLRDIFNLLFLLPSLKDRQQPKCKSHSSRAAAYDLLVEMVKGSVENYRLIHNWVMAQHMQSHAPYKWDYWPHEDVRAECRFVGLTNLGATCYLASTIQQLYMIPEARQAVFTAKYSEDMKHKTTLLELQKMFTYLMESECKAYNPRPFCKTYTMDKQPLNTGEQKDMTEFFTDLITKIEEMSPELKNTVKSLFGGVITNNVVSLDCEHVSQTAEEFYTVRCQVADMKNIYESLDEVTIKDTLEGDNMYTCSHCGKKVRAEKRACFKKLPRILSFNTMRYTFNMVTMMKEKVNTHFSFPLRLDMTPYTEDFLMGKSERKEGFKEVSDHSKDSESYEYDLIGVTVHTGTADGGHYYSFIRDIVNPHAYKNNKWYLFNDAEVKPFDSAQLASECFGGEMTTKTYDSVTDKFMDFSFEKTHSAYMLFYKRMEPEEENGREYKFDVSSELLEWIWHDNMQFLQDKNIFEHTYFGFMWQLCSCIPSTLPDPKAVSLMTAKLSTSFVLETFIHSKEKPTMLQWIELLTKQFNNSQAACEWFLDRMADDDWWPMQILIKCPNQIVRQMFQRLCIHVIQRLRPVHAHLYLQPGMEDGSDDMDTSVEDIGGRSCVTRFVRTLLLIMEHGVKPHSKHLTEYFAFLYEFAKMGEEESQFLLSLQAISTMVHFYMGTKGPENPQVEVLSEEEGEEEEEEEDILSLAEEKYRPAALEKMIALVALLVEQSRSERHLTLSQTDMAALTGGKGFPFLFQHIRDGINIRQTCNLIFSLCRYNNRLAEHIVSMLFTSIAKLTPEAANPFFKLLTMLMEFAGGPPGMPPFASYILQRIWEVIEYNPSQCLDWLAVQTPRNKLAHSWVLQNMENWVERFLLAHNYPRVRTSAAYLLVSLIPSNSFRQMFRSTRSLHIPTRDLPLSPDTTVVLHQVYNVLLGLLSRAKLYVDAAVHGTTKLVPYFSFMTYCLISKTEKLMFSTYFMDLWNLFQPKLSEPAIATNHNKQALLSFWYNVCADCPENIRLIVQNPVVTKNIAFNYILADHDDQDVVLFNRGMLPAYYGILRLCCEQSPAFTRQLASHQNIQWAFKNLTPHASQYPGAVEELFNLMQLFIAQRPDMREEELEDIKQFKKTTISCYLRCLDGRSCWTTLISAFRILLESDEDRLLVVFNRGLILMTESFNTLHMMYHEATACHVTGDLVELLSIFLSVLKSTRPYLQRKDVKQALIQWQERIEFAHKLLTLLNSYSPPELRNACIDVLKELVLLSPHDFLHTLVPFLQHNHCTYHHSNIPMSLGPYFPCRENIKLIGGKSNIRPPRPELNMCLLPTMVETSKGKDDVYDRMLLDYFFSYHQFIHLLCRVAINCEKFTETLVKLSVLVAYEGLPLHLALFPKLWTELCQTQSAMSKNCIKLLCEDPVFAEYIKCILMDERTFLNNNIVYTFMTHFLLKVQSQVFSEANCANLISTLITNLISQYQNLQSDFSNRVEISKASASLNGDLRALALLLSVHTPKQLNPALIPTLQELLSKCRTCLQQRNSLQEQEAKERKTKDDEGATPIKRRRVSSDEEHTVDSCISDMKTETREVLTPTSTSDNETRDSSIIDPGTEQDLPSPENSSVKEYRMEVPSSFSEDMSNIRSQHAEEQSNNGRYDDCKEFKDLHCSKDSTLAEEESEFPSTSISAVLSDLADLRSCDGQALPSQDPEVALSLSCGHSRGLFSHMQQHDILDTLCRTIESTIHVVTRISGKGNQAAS
In short: (§1)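 Each value is an average log2 ratio of fragment to vehicle, tested by unpaired t-test. The underlying Spectronaut label-free quantities were global-median-normalised, and only proteins with ≥2 unique peptides were included. Triplicate HEK293T lysate samples (495 µg) were exposed to fragment at 200 µM or vehicle for 3 h, then to Biotin-Ahx-Ub-VS at 0.5 µM final for 1 h, before NeutrAvidin enrichment of labelled DUBs, LysC and trypsin digestion, and diaPASEF LC-MS/MS.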

USP36 = molecular target: T1, USP36 (UniProt Q9P275)
T1 sequence (whole entry): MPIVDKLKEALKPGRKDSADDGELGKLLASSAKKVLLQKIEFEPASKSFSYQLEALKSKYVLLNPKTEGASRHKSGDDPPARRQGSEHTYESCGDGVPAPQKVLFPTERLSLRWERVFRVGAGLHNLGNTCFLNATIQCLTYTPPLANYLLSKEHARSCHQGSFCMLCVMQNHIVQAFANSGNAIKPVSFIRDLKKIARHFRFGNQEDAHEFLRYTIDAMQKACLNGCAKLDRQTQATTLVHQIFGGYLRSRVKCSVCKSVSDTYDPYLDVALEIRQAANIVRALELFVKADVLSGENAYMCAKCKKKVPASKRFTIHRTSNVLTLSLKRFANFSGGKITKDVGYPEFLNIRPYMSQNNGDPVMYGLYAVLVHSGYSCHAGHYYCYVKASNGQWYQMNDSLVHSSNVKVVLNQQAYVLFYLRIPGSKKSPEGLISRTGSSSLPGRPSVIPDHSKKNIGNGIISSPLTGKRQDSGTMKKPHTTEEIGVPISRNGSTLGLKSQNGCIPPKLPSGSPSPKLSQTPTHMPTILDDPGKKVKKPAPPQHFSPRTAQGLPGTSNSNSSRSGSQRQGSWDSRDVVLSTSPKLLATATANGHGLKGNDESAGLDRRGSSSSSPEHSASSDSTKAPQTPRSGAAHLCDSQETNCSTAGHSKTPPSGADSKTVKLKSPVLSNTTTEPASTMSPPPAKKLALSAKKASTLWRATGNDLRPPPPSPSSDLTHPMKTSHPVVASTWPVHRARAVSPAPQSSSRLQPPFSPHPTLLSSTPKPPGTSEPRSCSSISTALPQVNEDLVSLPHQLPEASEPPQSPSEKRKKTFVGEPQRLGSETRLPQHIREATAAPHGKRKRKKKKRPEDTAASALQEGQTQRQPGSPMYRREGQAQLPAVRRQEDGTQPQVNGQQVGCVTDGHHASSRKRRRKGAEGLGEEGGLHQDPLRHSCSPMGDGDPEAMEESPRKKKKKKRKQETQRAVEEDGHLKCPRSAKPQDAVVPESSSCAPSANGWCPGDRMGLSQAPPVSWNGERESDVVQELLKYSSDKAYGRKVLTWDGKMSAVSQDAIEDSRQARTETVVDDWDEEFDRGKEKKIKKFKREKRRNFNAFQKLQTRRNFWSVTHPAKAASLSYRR
In short: as §1

USP38 = molecular target: T2, USP38 (UniProt Q8NB14)
T2 sequence (whole entry): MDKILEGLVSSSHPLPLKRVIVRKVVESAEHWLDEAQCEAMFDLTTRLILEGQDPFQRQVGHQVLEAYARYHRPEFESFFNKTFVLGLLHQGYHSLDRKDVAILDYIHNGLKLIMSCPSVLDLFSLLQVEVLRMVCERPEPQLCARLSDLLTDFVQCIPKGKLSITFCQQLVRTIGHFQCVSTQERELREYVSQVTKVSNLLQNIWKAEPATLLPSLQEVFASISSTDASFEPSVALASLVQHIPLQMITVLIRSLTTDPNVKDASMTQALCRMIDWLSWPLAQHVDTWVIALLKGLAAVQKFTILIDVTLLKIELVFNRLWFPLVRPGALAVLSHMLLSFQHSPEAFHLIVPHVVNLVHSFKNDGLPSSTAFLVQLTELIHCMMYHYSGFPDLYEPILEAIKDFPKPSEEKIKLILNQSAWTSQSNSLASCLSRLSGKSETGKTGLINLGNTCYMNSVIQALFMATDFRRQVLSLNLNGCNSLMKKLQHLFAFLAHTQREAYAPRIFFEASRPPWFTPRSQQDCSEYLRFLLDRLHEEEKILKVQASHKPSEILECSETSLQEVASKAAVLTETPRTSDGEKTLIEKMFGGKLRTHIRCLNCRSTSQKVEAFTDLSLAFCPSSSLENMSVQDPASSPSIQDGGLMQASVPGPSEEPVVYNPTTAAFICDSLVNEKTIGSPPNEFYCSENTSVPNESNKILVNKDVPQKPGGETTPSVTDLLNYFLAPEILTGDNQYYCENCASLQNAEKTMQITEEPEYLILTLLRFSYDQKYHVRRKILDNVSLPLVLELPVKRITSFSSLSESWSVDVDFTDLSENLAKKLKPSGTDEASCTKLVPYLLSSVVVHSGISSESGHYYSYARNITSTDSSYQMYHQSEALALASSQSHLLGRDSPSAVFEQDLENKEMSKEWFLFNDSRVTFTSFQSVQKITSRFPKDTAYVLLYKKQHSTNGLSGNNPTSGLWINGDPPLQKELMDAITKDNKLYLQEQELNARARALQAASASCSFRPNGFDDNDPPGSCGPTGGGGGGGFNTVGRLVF
In short: as §1

USP39 = molecular target: T3, USP39 (UniProt Q53GS9)
T3 sequence (whole entry): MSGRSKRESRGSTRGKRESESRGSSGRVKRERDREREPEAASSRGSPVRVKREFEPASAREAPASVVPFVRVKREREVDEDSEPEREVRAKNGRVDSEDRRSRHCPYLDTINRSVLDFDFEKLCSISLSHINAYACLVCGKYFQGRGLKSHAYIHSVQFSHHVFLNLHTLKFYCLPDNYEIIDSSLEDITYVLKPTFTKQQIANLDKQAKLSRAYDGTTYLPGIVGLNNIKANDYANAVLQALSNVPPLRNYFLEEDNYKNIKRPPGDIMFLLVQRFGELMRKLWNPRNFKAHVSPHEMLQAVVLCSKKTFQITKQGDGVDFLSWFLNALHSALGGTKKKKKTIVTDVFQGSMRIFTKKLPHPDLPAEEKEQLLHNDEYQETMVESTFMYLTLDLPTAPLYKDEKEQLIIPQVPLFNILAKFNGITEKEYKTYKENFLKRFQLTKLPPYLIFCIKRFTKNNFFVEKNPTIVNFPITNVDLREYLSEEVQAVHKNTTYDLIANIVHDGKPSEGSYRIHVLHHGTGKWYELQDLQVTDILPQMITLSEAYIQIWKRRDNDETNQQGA
In short: as §1

USP4 = molecular target: T4, USP4 (UniProt Q13107)
T4 sequence (whole entry): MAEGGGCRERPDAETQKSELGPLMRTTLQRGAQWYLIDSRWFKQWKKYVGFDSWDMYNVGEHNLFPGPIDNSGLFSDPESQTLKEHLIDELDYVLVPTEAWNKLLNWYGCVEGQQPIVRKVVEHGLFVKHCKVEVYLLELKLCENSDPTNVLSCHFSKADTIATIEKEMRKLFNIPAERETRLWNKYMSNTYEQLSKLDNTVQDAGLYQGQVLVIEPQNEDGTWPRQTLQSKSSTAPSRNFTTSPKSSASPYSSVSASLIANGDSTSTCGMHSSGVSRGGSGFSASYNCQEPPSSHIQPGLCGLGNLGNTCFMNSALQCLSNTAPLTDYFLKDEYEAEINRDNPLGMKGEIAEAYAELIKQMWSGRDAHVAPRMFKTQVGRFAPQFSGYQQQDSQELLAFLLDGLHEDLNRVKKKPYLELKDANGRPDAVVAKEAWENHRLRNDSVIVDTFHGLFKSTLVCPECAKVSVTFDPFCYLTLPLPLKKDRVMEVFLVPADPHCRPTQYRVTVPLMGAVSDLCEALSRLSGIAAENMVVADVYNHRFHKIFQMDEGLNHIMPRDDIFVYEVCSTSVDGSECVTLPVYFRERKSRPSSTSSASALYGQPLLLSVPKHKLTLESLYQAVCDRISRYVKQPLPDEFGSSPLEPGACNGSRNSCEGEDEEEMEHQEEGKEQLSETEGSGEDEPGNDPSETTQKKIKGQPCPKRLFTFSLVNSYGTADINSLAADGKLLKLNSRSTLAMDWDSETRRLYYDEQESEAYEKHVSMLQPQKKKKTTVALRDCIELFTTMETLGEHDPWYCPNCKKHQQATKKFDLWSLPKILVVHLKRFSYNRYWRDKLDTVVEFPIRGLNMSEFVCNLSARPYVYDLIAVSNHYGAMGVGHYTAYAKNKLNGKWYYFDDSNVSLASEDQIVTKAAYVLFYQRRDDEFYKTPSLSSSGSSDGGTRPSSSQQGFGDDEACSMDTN
In short: as §1

Measured: log2 ratio of Biotin-Ahx-Ub-VS probe labelling

Cc1ccc(CN(CCO)C(=O)CCl)cc1
inactive: USP34 0.0432 | USP36 -0.00999 | USP38 -0.303 | USP39 -0.0925 | USP4 -0.21
